Test in all cases: yeast three-hybrid, YBZ-1, SC-Leu-His + 0.5 mM 3-AT, 4 days
Conditions in all cases: tags: N-Gal4 AD-HA kept; label: inside an RPR1-promoter hybrid RNA with tandem MS2 sites; ssRNA

For one test, the target named is PUM1 PUF domain R7-EPW (Homo sapiens, UniProt Q14671 828-1176, S1079E;N1080P;E1083W). In outline:
(§1)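 Pumilio-1 PUF domain libraries, randomized at the three base-contacting residues of each repeat, were co-expressed with matching RNA elements from a centromeric plasmid in strain YBZ-1, which carries a LexA–MS2 coat fusion and a HIS3 reporter. Transformants grew for four days on SC-Leu (input) or on SC-Leu-His + 0.5 mM 3-AT (selection), and the repeat regions were PCR-amplified and Illumina-sequenced. The interaction score is the log change in variant frequency from input to selection. That logarithm is base 2, with a pseudocount of 1 where a variant was absent.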

Another test has as its target PUM1 PUF domain R4-SRE (Homo sapiens, UniProt Q14671 828-1176, N971S;H972R;Q975E). In outline:
as §1

The target in the next test is PUM1 PUF domain R4-ARG (Homo sapiens, UniProt Q14671 828-1176, N971A;H972R;Q975G). In a few lines: as §1
The next test addresses T1, PUM1 PUF domain R6-NFT (Homo sapiens, UniProt Q14671 828-1176, Y1044F;Q1047T).
T1 sequence: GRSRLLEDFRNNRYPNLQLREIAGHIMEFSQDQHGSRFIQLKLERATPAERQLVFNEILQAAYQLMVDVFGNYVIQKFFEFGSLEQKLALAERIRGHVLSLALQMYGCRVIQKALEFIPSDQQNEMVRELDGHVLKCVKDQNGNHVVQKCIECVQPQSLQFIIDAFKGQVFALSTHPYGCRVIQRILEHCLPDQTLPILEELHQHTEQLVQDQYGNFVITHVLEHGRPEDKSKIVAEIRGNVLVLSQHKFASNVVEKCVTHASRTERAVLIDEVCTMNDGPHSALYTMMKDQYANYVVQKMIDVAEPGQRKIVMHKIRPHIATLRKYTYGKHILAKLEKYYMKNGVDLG
In a few lines:
as §1

The target in a further test is PUM1 PUF domain R3-ESL (Homo sapiens, UniProt Q14671 828-1176, C935E;R936S;Q939L). In a few lines: as §1
In the next test the target is PUM1 PUF domain R8-VYF (Homo sapiens, UniProt Q14671 828-1176, N1122V;Q1126F). In outline:
as §1

Another test concerns the target PUM1 PUF domain R4-NPG (Homo sapiens, UniProt Q14671 828-1176, H972P;Q975G). In outline:
as §1

In another test the target is PUM1 PUF domain R3-EYS (Homo sapiens, UniProt Q14671 828-1176, C935E;R936Y;Q939S). In outline: as §1
Another test deals with PUM1 PUF domain R4-RMR (Homo sapiens, UniProt Q14671 828-1176, N971R;H972M;Q975R). In a few lines:
as §1

A further test deals with PUM1 PUF domain R7-KFY (Homo sapiens, UniProt Q14671 828-1176, S1079K;N1080F;E1083Y). In a few lines: as §1

PUM1 PUF domain R4-ARG, sequence (Q14671 828-1176 N971A/H972R/Q975G): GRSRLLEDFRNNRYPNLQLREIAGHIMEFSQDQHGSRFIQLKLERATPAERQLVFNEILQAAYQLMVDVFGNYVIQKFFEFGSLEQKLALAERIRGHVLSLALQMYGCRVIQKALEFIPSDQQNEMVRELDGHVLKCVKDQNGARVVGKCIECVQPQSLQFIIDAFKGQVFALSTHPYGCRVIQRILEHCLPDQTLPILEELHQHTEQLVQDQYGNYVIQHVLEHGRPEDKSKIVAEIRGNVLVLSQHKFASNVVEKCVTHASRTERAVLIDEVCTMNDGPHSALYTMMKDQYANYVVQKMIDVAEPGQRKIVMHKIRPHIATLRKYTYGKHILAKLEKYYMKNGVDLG
PUM1 PUF domain R4-NPG, sequence (Q14671 828-1176 H972P/Q975G): as the sequence (Q14671 828-1176 N971A/H972R/Q975G) above, with A144N, R145P counted along it

For “GGCUAGAACUAGUGGAUCCCCCGGCGCCCGGCGGCUCGAGCCCGGGUAAGUUUAAAUAGUCUGCAUGCCGCCGGGCGCCAUGCCUGCAGGUCGACUCUAGAAAACAUG”, in the test with PUM1 PUF domain R7-EPW, the binding signal was 2.81 log2 enrichment (interaction score).
As for “GGCUAGAACUAGUGGAUCCCCCGGCGCCCGGCGGCUCGAGCCCGGGUAAGUGUAAAUAGUCUGCAUGCCGCCGGGCGCCAUGCCUGCAGGUCGACUCUAGAAAACAUG”, the binding signal is 3.49 log2 enrichment (interaction score) with PUM1 PUF domain R4-SRE; 4.57 log2 enrichment (interaction score) with PUM1 PUF domain R4-ARG; 4.45 log2 enrichment (interaction score) with PUM1 PUF domain R6-NFT; 2.59 log2 enrichment (interaction score) with PUM1 PUF domain R3-ESL; 2.23 log2 enrichment (interaction score) with PUM1 PUF domain R8-VYF; 2.63 log2 enrichment (interaction score) with PUM1 PUF domain R4-NPG.
As to “GGCUAGAACUAGUGGAUCCCCCGGCGCCCGGCGGCUCGAGCCCGGGUAAGUGUAAGUAGUCUGCAUGCCGCCGGGCGCCAUGCCUGCAGGUCGACUCUAGAAAACAUG”, the binding signal in the test with PUM1 PUF domain R3-EYS was 4.44 log2 enrichment (interaction score).
As to “GGCUAGAACUAGUGGAUCCCCCGGCGCCCGGCGGCUCGAGCCCGGGUAAGUGUACAUAGUCUGCAUGCCGCCGGGCGCCAUGCCUGCAGGUCGACUCUAGAAAACAUG”, the binding signal with PUM1 PUF domain R4-RMR is 2.94 log2 enrichment (interaction score); with PUM1 PUF domain R4-ARG, 1.86 log2 enrichment (interaction score); with PUM1 PUF domain R4-NPG it was 1.42 log2 enrichment (interaction score).
“GGCUAGAACUAGUGGAUCCCCCGGCGCCCGGCGGCUCGAGCCCGGGUAAGUAUAAAUAGUCUGCAUGCCGCCGGGCGCCAUGCCUGCAGGUCGACUCUAGAAAACAUG”: the binding signal with PUM1 PUF domain R7-KFY is 2.56 log2 enrichment (interaction score).
Same read-out and setting: the same measure for “GGCUAGAACUAGUGGAUCCCCCGGCGCCCGGCGGCUCGAGCCCGGGUAAGUCUAAAUAGUCUGCAUGCCGCCGGGCGCCAUGCCUGCAGGUCGACUCUAGAAAACAUG”: 3.1 log2 enrichment (interaction score).
As to “GGCUAGAACUAGUGGAUCCCCCGGCGCCCGGCGGCUCGAGCCCGGGUAAGUGUAUAUAGUCUGCAUGCCGCCGGGCGCCAUGCCUGCAGGUCGACUCUAGAAAACAUG”, the results for the binding signal with PUM1 PUF domain R4-ARG and with PUM1 PUF domain R4-NPG were 1.79 log2 enrichment (interaction score) and 3.81 log2 enrichment (interaction score), respectively.
“GGCUAGAACUAGUGGAUCCCCCGGCGCCCGGCGGCUCGAGCCCGGGUAAGCGUAAAUAGUCUGCAUGCCGCCGGGCGCCAUGCCUGCAGGUCGACUCUAGAAAACAUG”: in the test with PUM1 PUF domain R8-VYF, the binding signal is 2.73 log2 enrichment (interaction score).

(Values after paper PMC8384837, “Expanding the binding specificity for RNA recognition by a PUF domain”.)
